DT40 TDP1 CPT – qHTS for Inhibitors of human tyrosyl-DNA phosphodiesterase 1 (TDP1): qHTS in cells in presence of CPT. chicken DT40 Tdp1-/-;hTDP1 cells + 20 nM CPT, ATP luminescence, 48 h. Potency, µM (highest dose often 46.2 µM), inactives show at the highest dose activity change, negative = growth inhibition, hits mostly inhibitors. 420,000 compounds, 12% hits. AID 686979, 2013; further: potency means the concentration at half of the fitted maximal effect; nearly all actives have a fitted effect of over 55% in size
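Cell growth measured by CellTiter-Glo luminescence after a minimum 48 h, 37 C compound exposure with 20 nM CPT in Tdp1-knockout DT40 cells stably expressing hTDP1, seeded 400/well; qHTS titration format.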
DT40 TDP1 no CPT – qHTS for Inhibitors of human tyrosyl-DNA phosphodiesterase 1 (TDP1): qHTS in cells in absence of CPT | DT40 Tdp1-/- hTDP1 cells, no CPT, ATP luminescence, 48 h | 420,000 compounds, 15% hits | AID 686978, 2013 | Potency, µM (highest dose often 46.2 µM), inactives show at the top dose activity change, negative = growth inhibition, most hits filed as inhibitors; further: potency means the concentration at half of the fitted maximal effect; nearly all actives have a fitted effect of over 55% in size
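Readout: luminescence from CellTiter-Glo after 30 min in the dark at RT. Cells: DT40 Tdp1-/- with stable hTDP1, 400/well. Exposure: compounds alone, ≥48 hr, 37 °C.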
IL-1B inflam inh – qHTS for Inhibitors of Inflammasome Signaling: IL-1-beta AlphaLISA Primary Screen. AID 743279, 2014. 360,000 compounds, 4.7% hits. activity change, % at 57.5 µM. THP-1 LPS/ATP IL-1B secretion, AlphaLISA, 16 h; hits give low values; in the data active means activity change below about -50%; inconclusive means mostly about -30% to -49%
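THP-1 cells pretreated 1 hr with compounds (up to 57.5 uM final), then stimulated with LPS (250 ng/mL final) plus ATP (1.25 mM final); secreted IL-1B measured by AlphaLISA after 16 hr, decreased signal indicating inhibition.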
HT1080NT lethal – qHTS for induction of synthetic lethality in tumor cells producing 2HG: qHTS for the HT-1080-NT fibrosarcoma cell line; HT-1080-NT fibrosarcoma viability, CellTiter-Glo ATP luminescence, 48 h; Potency, µM (doses to about 46.1 µM), for inactives: at the top dose activity, negative = less viability, actives largely listed as cytotoxic; 360,000 compounds, 1.6% hits;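 further: NT is the 2HG producing partner of a matched IDH1 knockdown line; potency means the concentration at half of the fitted maximal effect; 0% = DMSO-treated cells and -100% = media-only wells without cells; nearly all actives have a fitted effect of over 55% in size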
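750 cells/well, RPMI + 5% FBS; 2 h settle, compound pin-transfer, 48 h at 37 degrees C. CellTiter-Glo 10 min RT, luminescence. Normalized to DMSO and media-only wells.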
HT1080 IDH1KD tx – qHTS for induction of synthetic lethality in tumor cells producing 2HG: qHTS for the HT-1080-IDH1KD cell line. AID 686971, 2013. 360,000 compounds, 2% hits. HT-1080 IDH1 knockdown viability, ATP luminescence, 48 h. Potency, µM (series often up to 46.1 µM), without a hit: at the highest dose activity, negative = toxicity, most hits filed as cytotoxic;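 further: potency means the concentration at half of the fitted maximal effect; 0% = DMSO wells and -100% = cell-free medium wells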
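Luminescent ATP read-out (CellTiter-Glo, 10 min at room temperature) after 48 h compound exposure at 37 °C gave viability of IDH1-knockdown HT-1080 cells. Activity was normalised to DMSO and cell-free wells, then fitted as concentration-response curves.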
* = called active by the depositor. Shown are actives, neighbours in structure and some others; about 19% of the full set was active somewhere. Unless noted, the call rests on the fitted dose curve; in most records, active means well fitted curve in the direction sought with a large enough effect; inconclusive means small, poorly fitted or top-dose-only effect, or another doubt; inactive means no such curve, though single readings can be large; an effect the other way counts as inactive or inconclusive. Unless noted, on the % scale 0 is the no-effect control and ±100 the full control effect.

For Cc1onc(-c2ccccc2)c1C(=O)N1CCN(C)CC1 the results were DT40 TDP1 CPT 3%, DT40 TDP1 no CPT -1%, IL-1B inflam inh 18, HT1080NT lethal 6% and HT1080 IDH1KD tx 11%.
C[C@@]12CCC=C[C@H]1[C@H](c1ccccc1Br)N(Cc1ccccc1)C2=O was read as DT40 TDP1 CPT inconclusive, DT40 TDP1 no CPT 16µM*, IL-1B inflam inh 10, HT1080NT lethal -17% and HT1080 IDH1KD tx -14%.
COc1ccc(N2CCN(C(=O)CCCCCn3c(=O)[nH]c4ccsc4c3=O)CC2)cc1 was read as DT40 TDP1 CPT inconclusive, DT40 TDP1 no CPT 16µM*, IL-1B inflam inh -1, HT1080NT lethal 2% and HT1080 IDH1KD tx 4%.
For COCc1cccc(C2=CC(=O)C[C@H](c3ccc(F)cc3)C2)c1 the results were DT40 TDP1 CPT inconclusive, DT40 TDP1 no CPT inconclusive, IL-1B inflam inh 0, HT1080NT lethal 19% and HT1080 IDH1KD tx -2%.
For Clc1ccc(-c2csc(Nc3cccnc3)n2)cc1 the results were DT40 TDP1 CPT -3%, DT40 TDP1 no CPT -22%, IL-1B inflam inh -80*, HT1080NT lethal inconclusive and HT1080 IDH1KD tx 10%.
Screening COC(=O)c1sc(N2C(=O)c3oc4ccccc4c(=O)c3C2c2cccs2)nc1C (configuration not stated) returned DT40 TDP1 CPT 18µM*, DT40 TDP1 no CPT 16µM*, IL-1B inflam inh -7, HT1080NT lethal 7% and HT1080 IDH1KD tx 9%.
Screening Cc1ccc(S(=O)c2snnc2C)cc1 (configuration not stated) returned DT40 TDP1 CPT -5%, DT40 TDP1 no CPT -10%, IL-1B inflam inh -18, HT1080NT lethal 10% and HT1080 IDH1KD tx -2%.
For COc1ccc([C@H]2C[C@@H](n3cc(-c4ccc(F)cc4)nn3)[C@H](O)CN2C(=O)c2cccs2)cc1 the results were DT40 TDP1 CPT inconclusive, DT40 TDP1 no CPT inconclusive, IL-1B inflam inh -4, HT1080NT lethal 1% and HT1080 IDH1KD tx -1%.
Screening O=C(C(Cc1ccccc1)N1C(=O)c2ccccc2C1=O)N1c2ccccc2CCc2ccccc21 (configuration not stated) returned DT40 TDP1 CPT 12µM*, DT40 TDP1 no CPT 6.5µM*, IL-1B inflam inh -18, HT1080NT lethal -16% and HT1080 IDH1KD tx -28%.
Cc1ccc(CNC(=O)CSc2nc3c(sc4ccccc43)c(=O)n2CCCC(=O)NCCO)cc1 was read as DT40 TDP1 CPT -20% and DT40 TDP1 no CPT inconclusive.
`O=C(CN1C(=O)/C(=C/c2ccc(F)cc2)SC1=S)N1CCN(CCc2ccccn2)CC1` gave DT40 TDP1 CPT 6.5µM*, DT40 TDP1 no CPT 2.3µM*, IL-1B inflam inh -7, HT1080NT lethal -13% and HT1080 IDH1KD tx -9%.
O=C1Nc2ccccc2-n2nnnc2C1N1CCN(C(=O)c2ccco2)CC1 (configuration not stated) was read as DT40 TDP1 CPT -3%, DT40 TDP1 no CPT 25%, IL-1B inflam inh 23, HT1080NT lethal 13% and HT1080 IDH1KD tx 3%.
Screening COc1ccc(NC(=O)/C=C2\SC(=O)NC2=O)cc1 returned DT40 TDP1 CPT 12%, DT40 TDP1 no CPT 13%, IL-1B inflam inh -51*, HT1080NT lethal 0% and HT1080 IDH1KD tx -2%.
For O=C(COc1ccc(F)cc1)Nc1c(C(=O)N2CCC(N3CCCCC3)CC2)oc2ccccc12 the results were DT40 TDP1 CPT inconclusive, DT40 TDP1 no CPT 7.3µM*, IL-1B inflam inh inconclusive, HT1080NT lethal 4% and HT1080 IDH1KD tx -1%.

Source: PubChem
